Results from the supplement of paper PMC12067093, “Discovery and optimisation of a covalent ligand for TRIM25 and its application to targeted protein ubiquitination” (Chemical Science, 2025).
Of roughly 21,000 targets only a part is listed; those with the largest changes were picked by preference.

These targets were tested with Cc1cc(ccc1-c1ccccc1)C(=O)N1CCCN(CC1)C(=O)CCl [compound 10] (assay: probe-labelled cysteine peptide fold change vs DMSO (competition) (log2 fold change); higher = less target engagement (more negative = stronger competition)). Conditions: 10 µM; THP-1; incubation time: 4 h.
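Note: competitive profiling in live THP-1 cells: cysteine peptides tagged with an iodoacetamide desthiobiotin (IA-DTB) probe, intensity after compound treatment relative to DMSO-treated cells.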

**Q.** For “NT5C3B_Q969T7_73_IISEECR (UniProt Q969T7)”, which “probe-labelled cysteine peptide fold change” value is on record?
**A.** -0.00671

**Q.** Which “probe-labelled cysteine peptide fold change” value does the source give for “OAT_P04181_93_YFDFLSSYSAVNQGHCHPK (UniProt P04181)” here?
**A.** 0.0237

**Q.** Which “probe-labelled cysteine peptide fold change” value does the source give for “NOP2_P46087_463_VLLDAPCSGTGVISK (UniProt P46087)” here?
**A.** -0.0187

**Q.** For “MYO6_Q9UM54_790_RVNHWLTCSR (UniProt Q9UM54)”, which “probe-labelled cysteine peptide fold change” value is on record?
**A.** 0.104

**Q.** For “NFKB1_P19838_61_YVCEGPSHGGLPGASSEK (UniProt P19838)”, which “probe-labelled cysteine peptide fold change” value is on record?
**A.** 0.0894

**Q.** Which “probe-labelled cysteine peptide fold change” value does the source give for “NOL9_Q5SY16_637_TVNCLLVGAIAIPHCVLK (UniProt Q5SY16)” here?
**A.** -0.0765

**Q.** With “NOTCH2_Q04721_427_GADCTEDVDECAMANSNPCEHAGK (UniProt Q04721)” as the target, how does the “probe-labelled cysteine peptide fold change” value read?
**A.** 0.149

**Q.** Which “probe-labelled cysteine peptide fold change” value does the source give for “PALD1_Q9ULE6_65_VAPVVITYNCK (UniProt Q9ULE6)” here?
**A.** 0.106

**Q.** For “NOMO3_P69849_565_ISIMHEDWCWK<|>NOMO1_Q15155_565_ISIMHEDWCWK<|>NOMO2_Q5JPE7_565_ISIMHEDWCWK (UniProt Q5JPE7+Q15155+P69849)”, which “probe-labelled cysteine peptide fold change” value is on record?
**A.** 0.0786

**Q.** With “OSTC_Q9NRP0_14_VPFLVLECPNLK (UniProt Q9NRP0)” as the target, how does the “probe-labelled cysteine peptide fold change” value read?
**A.** 0.025

**Q.** For “MYO9B_Q13459_1876_ITTCVEMLIK (UniProt Q13459)”, which “probe-labelled cysteine peptide fold change” value is on record?
**A.** 0.0944

**Q.** Which “probe-labelled cysteine peptide fold change” value does the source give for “NT5DC1_Q5TFE4_139_YYFYDNYFDLPGALLCAR (UniProt Q5TFE4)” here?
**A.** 1.21

**Q.** How did the “probe-labelled cysteine peptide fold change” value turn out when “P3H1_Q32P28_568_LDTPLYFSYSHLVCR (UniProt Q32P28)” was run?
**A.** -0.35

**Q.** With “NFS1_Q9Y697_353_HHYPGCINLSFAYVEGESLLMALK (UniProt Q9Y697)” as the target, how does the “probe-labelled cysteine peptide fold change” value read?
**A.** 0.466

**Q.** How did the “probe-labelled cysteine peptide fold change” value turn out when “NUP205_Q92621_698_CEEYPLTR (UniProt Q92621)” was run?
**A.** 0.0608

**Q.** For “PARK7_Q99497_53_DVVICPDASLEDAK (UniProt Q99497)”, which “probe-labelled cysteine peptide fold change” value is on record?
**A.** -0.432

**Q.** For “NRAS_P01111_51_KQVVIDGETCLLDILDTAGQEEYSAMRDQYMR<|>HRAS_P01112_51_KQVVIDGETCLLDILDTAGQEEYSAMRDQYMR (UniProt P01112+P01111)”, which “probe-labelled cysteine peptide fold change” value is on record?
**A.** -0.209

**Q.** With “PA2G4_Q9UQ80_85_GIAFPTSISVNNCVCHFSPLK (UniProt Q9UQ80)” as the target, how does the “probe-labelled cysteine peptide fold change” value read?
**A.** 0.203

**Q.** Which “probe-labelled cysteine peptide fold change” value does the source give for MYO6_Q9UM54_321_MCTAMK (UniProt Q9UM54) here?
**A.** 0.00117

**Q.** “PAK2_Q13177_352_ECLQALEFLHANQVIHR (UniProt Q13177)” was tested. Which “probe-labelled cysteine peptide fold change” value did it give?
**A.** 0.441

**Q.** “P4HTM_Q9NXG6_156_PLLFEIPGFLTDEECR (UniProt Q9NXG6)” was tested. Which “probe-labelled cysteine peptide fold change” value did it give?
**A.** 0.372

**Q.** How did the “probe-labelled cysteine peptide fold change” value turn out when “NFX1_Q12986_295_STCDSENLAVINK (UniProt Q12986)” was run?
**A.** 0.0638

**Q.** For “PALD1_Q9ULE6_382_AITACAELHDLK (UniProt Q9ULE6)”, which “probe-labelled cysteine peptide fold change” value is on record?
**A.** -0.02

**Q.** With “PARP14_Q460N5_509_VTQHLCLK (UniProt Q460N5)” as the target, how does the “probe-labelled cysteine peptide fold change” value read?
**A.** 0.0914

**Q.** With “PAICS_P22234_266_SESQCR (UniProt P22234)” as the target, how does the “probe-labelled cysteine peptide fold change” value read?
**A.** 0.613

**Q.** How did the “probe-labelled cysteine peptide fold change” value turn out when “NSDHL_Q15738_86_FFLGDLCSR (UniProt Q15738)” was run?
**A.** -0.104

**Q.** Which “probe-labelled cysteine peptide fold change” value does the source give for “P4HB_P07237_397_KNVFVEFYAPWCGHCK (UniProt P07237)” here?
**A.** -0.644

**Q.** How did the “probe-labelled cysteine peptide fold change” value turn out when “NECTIN2_Q92692_238_ADGVTVTCK (UniProt Q92692)” was run?
**A.** -0.148

**Q.** With “NR2F6_P10588_316_AIALFTPDACGLSDPAHVESLQEK (UniProt P10588)” as the target, how does the “probe-labelled cysteine peptide fold change” value read?
**A.** -0.711

**Q.** With “NUMA1_Q14980_961_QFCSTQAALQAMER (UniProt Q14980)” as the target, how does the “probe-labelled cysteine peptide fold change” value read?
**A.** -0.0783

**Q.** For “NACC2_Q96BF6_393_NTLANSCGTGIR<|>NACC1_Q96RE7_416_NTLANSCGTGIR (UniProt Q96RE7+Q96BF6)”, which “probe-labelled cysteine peptide fold change” value is on record?
**A.** -0.485

**Q.** For “NUBP1_P53384_8_MEEVPHDCPGADSAQAGR (UniProt P53384)”, which “probe-labelled cysteine peptide fold change” value is on record?
**A.** 1.37

**Q.** “P4HB_P07237_53_YLLVEFYAPWCGHCK (UniProt P07237)” was tested. Which “probe-labelled cysteine peptide fold change” value did it give?
**A.** -1.15

**Q.** How did the “probe-labelled cysteine peptide fold change” value turn out when “NIPSNAP3A_Q9UFN0_135_QESEITYLVPWCK (UniProt Q9UFN0)” was run?
**A.** 0.151
